One assay concerns JEG-3. Description: Primary qHTS to identify gynecologic anti-cancer compounds using libraries of approved drugs and bioactive compounds (AID 1345084). Further: nearly all actives have a fitted effect of over 55% in size. The note with it: Gynecologic cancer cell panel viability, ATPlite luminescence, 48 h; series mostly up to 57.5 µM. In short, it runs like this: (§1)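 Luminescence from the ATPlite ATP-monitoring reagent indicates viable cell number; lower signal means cytotoxicity. Cells received compound 16 h after seeding and were exposed for 48 h across five concentrations.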

The next assay deals with OV90. Described as above. The note with it: Gynecologic cancer cell panel viability, ATPlite luminescence, 48 h; series mostly up to 57.5 µM. In short, it runs like this: as §1
Background: ATP-based viability assays read luminescence as a measure of living cells.

A further assay has as its system PA-1. The assay is described as above. The note with it: Gynecologic cancer cell panel viability, ATPlite luminescence, 48 h; series mostly up to 57.5 µM. The method, boiled down:
as §1

Another assay relates to SKOV3. The description is as above. To be noted: Gynecologic cancer cell panel viability, ATPlite luminescence, 48 h; series mostly up to 57.5 µM. In short, it runs like this: as §1
A further assay relates to Tov-21-G. The description is as above. To be noted: Gynecologic cancer cell panel viability, ATPlite luminescence, 48 h; series mostly up to 57.5 µM. The method, boiled down:
as §1

The test system of the next assay is Tov112D. Described as above. To be noted: Gynecologic cancer cell panel viability, ATPlite luminescence, 48 h; series mostly up to 57.5 µM. In short, it runs like this: as §1
Assay [1] in a line: Drug repurposing screens with cells derived from glioblastoma tumor samples (AID 1345199). Further: nearly all actives have a fitted effect of over 40% in size. Further: potency means the concentration at half of the fitted maximal effect. The note with it: GBM patient neurospheres viability, ATP luminescence, 48 h. The method, boiled down:
(§2)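 Primary testing used CD133+ neurospheres from four GBM patients, seven concentrations, 48 h exposure and ATP-based viability; confirmation added three slower-growing patient lines.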

The test system of the next assay is astro. The description is as above. To be noted: viability, ATP luminescence, 48 h; series mostly up to 45.9 µM. In short, it runs like this:
as §2

The nature of assay [2]: qHTS assay to identify inhibitors of the type 1 interferon - major histocompatibility complex class I in skeletal muscle: Counter screen cell viability and HiBit confirmation (AID 1347412). Further: nearly all actives have a fitted effect of over 60% in size. The note with it: iHSKM muscle cells + IFN-b, HiBiT or CellTiter-Glo, 24 h; Potency: HiBiT unless noted; Viability, at 45.9 µM (top of the series). The method, boiled down:
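After 24 h with human IFN-beta (4 ng/ml) and compound titrations (top 46 uM final, 1:3, 12 points), HLA-B HiBit myoblasts were lysed for either Nano-Glo HiBiT luminescence or CellTiter Glo viability on paired plates.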
(In qHTS, concentration-response curves come from the screen itself.)

Setting [3] is: at 45.9 µM (top of the series), tumour line B.
[4] abbreviates: at 45.9 µM (top of the series), tumour line D.
The mark [5] stands for this setting: at 46.1 µM (top of the series), tumour line C.
Where [6] appears, read: at 46 µM (top of the series), tumour line A.
[7] abbreviates: at 20 µM (top of the series), tumour line C.
Where [8] appears, read: at 21.2 µM (top of the series), tumour line B.
Setting [9] is: at 21.2 µM (top of the series), tumour line D.
[10] abbreviates: at 21.3 µM (top of the series), tumour line A.

The structures appear in SMILES notation. Where “and” joins values, the source holds several entries; their conditions need not be identical. Equal entries are not always repeated. Results filed as inconclusive are left out. Values without a mark were called inactive. Calls of active or inactive are those of the source. The call rests on the fitted dose curve; in most records, active means well fitted curve in the direction sought with a large enough effect; inconclusive means small, poorly fitted or top-dose-only effect, or another doubt; inactive means no such curve, though single readings can be large; an effect the other way counts as inactive or inconclusive.
On the % scale 0 is the no-effect control and ±100 the full control effect.

Take `OC(CCN1CCCCC1)(c1ccccc1)c1ccccc1`: the Potency result with JEG-3, with OV90, in the assay with PA-1, in the assay on SKOV3, with Tov-21-G and in the assay on Tov112D was “inactive” in each case. The Potency entry in the assay on astro is “inactive”. For the same molecule, the activity, negative = cell killing in [1] (setting [3]) is -13.7%; in assay [1] (setting [4]), -5.27%; in [1] (setting [5]), 4.07%. The Potency in [1] (tumour line A) is 12.6 µM (active).
As to `COc1cccc(OC)c1C(=O)N[C@@H]1C(=O)N2[C@@H]1SC(C)(C)[C@@H]2C(=O)O`, the Potency entry with JEG-3, in the assay with OV90, in the assay on PA-1, with SKOV3, in the assay with Tov-21-G and in the assay on Tov112D was “inactive” each time. Further, the Potency entry in the assay with astro was “inactive”. Further, the activity, negative = cell killing was -0.637% in assay [1] (setting [3]), -7.13% in [1] (setting [4]), -15.4% in assay [1] (setting [6]) and 14.7% in assay [1] (setting [5]).
As for `NC(CO)(CO)CO`, the Potency entry in the assay with JEG-3, in the assay on OV90, in the assay with PA-1, in the assay with SKOV3, with Tov-21-G and with Tov112D was “inactive” each time. Moreover, in the assay with astro, the Potency entry was “inactive”. In addition, the activity, negative = cell killing in [1] (setting [3]) is -1.58%; in assay [1] (setting [4]), 6.44%; in assay [1] (setting [6]) it was -13.6%; in [1] (setting [5]), 0.171%.
For `CC1(C)O[C@@H]2[C@@H](CO[C@@]3(COS(N)(=O)=O)OC(C)(C)O[C@@H]23)O1`, the Potency entry with JEG-3, in the assay on OV90, in the assay on PA-1, in the assay with SKOV3, in the assay with Tov-21-G and in the assay on Tov112D was “inactive” each time. Moreover, in the assay with astro, the Potency result is “inactive”. The activity, negative = cell killing in [1] (setting [3]) was 2.05%; in assay [1] (setting [4]), -22.3%; in assay [1] (setting [6]), -14.9%; in assay [1] (setting [5]), -2.36%.
For `CC(=O)Nc1c(I)cc(I)c(C(=O)O)c1I`, the Potency result with JEG-3, with OV90, in the assay with PA-1, in the assay with SKOV3, in the assay with Tov-21-G and with Tov112D was “inactive” each time. For the same molecule, the Potency entry with astro is “inactive”. Besides, the activity, negative = cell killing was -18.2% in assay [1] (setting [3]), -1.85% in assay [1] (setting [4]), -31.3% in assay [1] (setting [6]) and 23.7% in assay [1] (setting [5]).
As to `CCN1CCCC1=O`, the Potency result with JEG-3, in the assay with OV90, in the assay on PA-1, with SKOV3, with Tov-21-G and in the assay with Tov112D was “inactive” in each case. The Potency entry in the assay on astro is “inactive”. The activity, negative = cell killing in assay [1] (setting [3]) was -8.97%; in assay [1] (setting [4]), 9.06%; in assay [1] (setting [6]) it was -27.1%; in assay [1] (setting [5]), 2.13%.
Regarding `NC(=O)c1cc[n+](CC2=C(C(=O)[O-])N3C(=O)[C@@H](NC(=O)Cc4cccs4)[C@H]3SC2)cc1`, the Potency result with JEG-3, with OV90, in the assay on PA-1, in the assay with SKOV3, in the assay with Tov-21-G and with Tov112D was “inactive” throughout. Moreover, the Potency result with astro was “inactive”. The activity, negative = cell killing in assay [1] (setting [7]) was -2.18%; in [1] (setting [8]), -10.7%; in assay [1] (setting [9]) it was -13.1%; in assay [1] (setting [10]), -27.6%.
In the case of `CCn1cc(C(=O)O)c(=O)c2cnc(N3CCCC3)nc21`, the activity change, negative = cytotoxicity in the assay on JEG-3 was -0.757% [at 11.6 µM]; with OV90, -1.88% [at 11.6 µM]; with PA-1 it was 3.4% [at 11.6 µM]; in the assay with SKOV3, 27% [at 11.6 µM]; with Tov-21-G it was 5.91% [at 11.6 µM]; with Tov112D it was 5.36% [at 11.6 µM]. For the same molecule, the activity, negative = cell killing is -8.14% in assay [1] (setting [7]), -5.2% in assay [1] (setting [8]), -3.67% in assay [1] (setting [9]) and -24.5% in assay [1] (setting [10]). Also, in the assay on astro, the Potency entry is “inactive”.
For `CN1CCC[C@@H]1c1cccnc1`, the Potency result with JEG-3, with OV90, in the assay on PA-1, in the assay with SKOV3, in the assay with Tov-21-G and in the assay with Tov112D was “inactive” throughout. Further, in the assay with astro, the Potency entry was “inactive”. Moreover, the activity, negative = cell killing was -7.48% in assay [1] (setting [3]), -12.9% in [1] (setting [4]), -29.1% in assay [1] (setting [6]) and -0.391% in assay [1] (setting [5]).
`COc1cc(OC)cc(OC)c1`: the Potency result in the assay with JEG-3, with OV90, with PA-1, in the assay on SKOV3, with Tov-21-G and in the assay with Tov112D was “inactive” throughout. The Potency entry in the assay on astro is “inactive”. Moreover, the activity, negative = cell killing is -3.53% in assay [1] (setting [3]), 7.76% in [1] (setting [4]), -12.5% in assay [1] (setting [6]) and -1.01% in assay [1] (setting [5]).
Regarding `CCOc1ccc(NC(=O)CC(C)O)cc1` (centres undefined), the Potency entry with JEG-3, in the assay on OV90, in the assay on PA-1, with SKOV3, with Tov-21-G and with Tov112D was “inactive” each time. Further, the Potency entry with astro is “inactive”. In addition, the activity, negative = cell killing was -5.84% in [1] (setting [3]), -16.9% in assay [1] (setting [4]), -20.2% in assay [1] (setting [6]) and -0.587% in assay [1] (setting [5]).
On to `C/C=C/c1ccc(OC)cc1`, for which the Potency entry in the assay with JEG-3, in the assay on OV90, in the assay with PA-1, with SKOV3, in the assay with Tov-21-G and with Tov112D was “inactive” in each case. The Potency entry with astro was “inactive”. Besides, the activity, negative = cell killing in assay [1] (setting [3]) is -1.8%; in assay [1] (setting [4]), 3.04%; in assay [1] (setting [6]) it was -17.3%; in assay [1] (setting [5]), 0.347%.
Take `Cc1cc(O)c(C(C)C)cc1Cl`: the Potency result in the assay with JEG-3, in the assay on OV90, with PA-1, in the assay with SKOV3, with Tov-21-G and in the assay with Tov112D was “inactive” each time. In addition, in the assay with astro, the Potency result is “inactive”. For the same molecule, the activity, negative = cell killing is -5.69% in assay [1] (setting [3]), -7.04% in assay [1] (setting [4]) and 8.96% in assay [1] (setting [5]).
As to `Cc1ccc(C(=O)C(C)CN2CCCCC2)cc1` (centres undefined), the Potency entry with JEG-3, in the assay with OV90, with PA-1, with SKOV3, in the assay with Tov-21-G and with Tov112D was “inactive” throughout. In the assay with astro, the Potency result is “inactive”. Moreover, the activity, negative = cell killing in [1] (setting [3]) is -5.6% and -9.58%; in assay [1] (setting [4]), -3.01% and -24.6%; in assay [1] (setting [5]) it was 4.06% and 1.53%.
`C[C@]12C=CC(=O)C=C1[C@@H](F)C[C@@H]1[C@@H]2[C@@H](O)C[C@@]2(C)[C@H]1CC[C@]2(O)C(=O)CO`: the Potency result in the assay on JEG-3, in the assay with OV90, with PA-1, in the assay on SKOV3, in the assay with Tov-21-G and with Tov112D was “inactive” each time. The Potency result (in the assay with astro; in assay [2]) was “inactive” in each case. For the same molecule, the activity, negative = cell killing in assay [1] (setting [3]) is -7.25% and -6.51%; in assay [1] (setting [4]), -13.8% and -3.47%; in assay [1] (setting [6]), -18%; in assay [1] (setting [5]) it was -19.6% and -9.59%.

For the origin of these results see PubChem BioAssay (NCATS).
